# Among all 370,000 compounds or so, about 2,000 (0.54%) were called active. Shown is part of a subset that was picked to be rich in actives. Values without a mark were called inactive. No stated cut-off is given here; in the data, active means inhibition above about 30%; inactive means the rest.
# System: Crimean-Congo hemorrhagic fever virus L polyprotein viral ovarian tumor (vOTU) protease domain
# Assay: CCHFV vOTU protease inhibitors, primary screen, biochemical, Pep-AMC substrate, fluorescence (AID 651958); further: 0% = vehicle wells with enzyme and 100% = no enzyme wells
# Conditions: at 11.5 µM, stronger effect = higher value
row,SMILES,inhibition
1,COc1ccccc1CNC(=O)COC(=O)c1cccs1,0.12%
2,CC(C)(C)OC(=O)NC(Cc1ccccc1)C(=O)NC(CSC1CCCCO1)C(=O)NN (stereo unspecified),-4.89%
3,COC(=O)c1cc(C(=O)OCC(=O)Nc2cc(C)on2)cc([N+](=O)[O-])c1,4.92%
4,Cc1nc2ccccc2c(=O)n1-c1ccc(F)c(NC(=O)c2cccs2)c1,-0.94%
5,CC1CCCN(CC(O)COc2ccc3c(c2)OCO3)C1 (stereo unspecified),9.88%
6,CCCCCCN1C[C@@H](O)[C@H](n2cc(COC(=O)c3ccccc3)nn2)C[C@@H]1c1ccc(Cl)cc1,-5.93%
7,COc1ccc(CCn2c(O)c(C=NCCCn3ccnc3)c(=O)[nH]c2=O)cc1OC,2.55%
8,Cc1ccc(C)c(NC(=O)c2cc(-c3cc(C)cc(C)c3O)n[nH]2)c1,-1.49%
9,CCOc1cc(NC(=O)CCl)c(OCC)cc1NC(C)=O,11.3%
10,CCn1nc(C)c(CN2CCN(Cc3ccc(OC)c(C)c3C)C(CCO)C2)c1C (stereo unspecified),-10.4%
11,O=C(Nc1cccc(S(=O)(=O)N2CCCCC2)c1)c1cncc(Br)c1,17.5%
12,COc1cc(NC(=S)N2CCCC(C)C2)c(OC)cc1Cl (stereo unspecified),7.18%
13,Cc1ccccc1CN1CCN(C(=O)c2cccc(F)c2)CC1,6.94%
14,CCCCC[C@@H]1C=C(C(=O)OCC)[C@H](c2ccccc2)N1S(=O)(=O)c1ccc(C)cc1,11%
15,CC1(Cc2cccc(C#N)c2)C(=O)Nc2ccc(-c3cccc(C(F)(F)F)c3)cc21 (stereo unspecified),21.6%
16,CN1CCc2c(sc3c2c(NCc2ccco2)nc2nnnn23)C1,-25.3%
17,CCCS(=O)(=O)NC(=O)C1(C)CCCN(C(=O)c2cccs2)C1 (stereo unspecified),4.76%
18,COc1ccc(S(=O)(=O)/N=C2\C=C(NS(=O)(=O)c3ccccc3)C(=O)c3ccccc32)cc1,65% (active)
19,Cc1cc(C)cc(NC(=S)NCCc2c[nH]c3ccccc23)c1,30.6% (active)

row,SMILES,inhibition
1,N#Cc1cccc(C(=O)NCC2CCN(C(=O)C(=O)c3cc4ccccc4o3)CC2)c1,5.69%
2,Cc1ccccc1-n1c(SCC(=O)Nc2cccc3ccccc23)nc(O)cc1=O,32.7% (active)
3,Cn1cc(CN2CCC(C(O)CCc3ccccc3)CC2)c(-c2ccccc2F)n1 (stereo unspecified),-4.04%
4,CC1(c2cccc(Br)c2)NC(=O)N(CC(=O)NCCC2=CCCCC2)C1=O (stereo unspecified),6.44%
5,Cc1coc2c(O)cc3c(c12)OC1(N2CCCCC2)C(=O)NCCCC31 (stereo unspecified),51.9% (active)
6,Cc1ccc(OC(=O)c2c(C)nn(-c3ccccc3)c2C)cc1,-6.31%
7,CCOC(=O)c1ccc(Nc2cc3ccccc3c(=O)[nH]2)cc1,94.2% (active)
8,CC(C)CN1CCC1(C)C(=O)Nc1ccc(OC(F)F)cc1 (stereo unspecified),15.4%
9,COc1ccc(CCN2C(=O)N(c3ccc(OC)cc3)C(=O)C2CC(=O)Nc2ccc(OC)cc2)cc1 (stereo unspecified),4.43%
10,Cc1ccc(-n2c(SCC(=O)Nc3cccc4ccccc34)nnc2-c2ccco2)cc1,7.16%
11,O=C1C=C(NS(=O)(=O)c2ccccc2)C(=O)c2ccccc21,41.9% (active)
12,COc1ccccc1CCNS(=O)(=O)c1cc2c3c(c1)C(C)C(=O)N3CCC2 (stereo unspecified),14%
13,O=C(c1ccccc1)c1cccn1CC(=O)N1CCN(c2ccc(F)cc2)CC1,-2.38%
14,Cc1ccc(S(=O)(=O)/N=C2\C=C(NS(=O)(=O)c3ccc(C)cc3)C(=O)c3ccccc32)cc1,77.7% (active)
15,COCCNC(=O)C1C(=O)Nc2ccccc2C(=O)N1c1ccc2c(c1)OCCO2 (stereo unspecified),26.3%
16,CC(C(=O)Nc1ccc(Cl)cc1Cl)N1CC=C(c2ccccc2)CC1 (stereo unspecified),-3.9%
17,COc1ccc(S(=O)(=O)NC(C)C(=O)N2CCCCCC2)cc1 (stereo unspecified),-2.68%
18,CSCC(=O)N1CCCC(C(=O)c2cc(F)ccc2F)C1 (stereo unspecified),-7.31%
19,CCCc1ccc(C(O)c2ncc(-c3cccc(OC)c3)[nH]2)cc1 (stereo unspecified),23.9%

row,SMILES,inhibition
1,Oc1ccc(/C=N/Nc2ccc(C(F)(F)F)cn2)cc1O,31.3% (active)
2,CCCNC(=O)c1ccc(N2CCC3(CC2)CC(c2ccc(Cl)cc2)=NO3)c([N+](=O)[O-])c1,5.33%
3,Cc1ccc(S(=O)(=O)N(C)CC(=O)NCCc2c[nH]c3ccccc23)cc1,1.27%
4,Cc1ncc([N+](=O)[O-])n1CCOC(=O)c1ccc(Br)cc1,-0.48%
5,O=C(CCl)NNc1cccc(Cl)n1,2.47%
6,CCC(C)CCN1CCN=C1N(C)C (stereo unspecified),10.6%
7,Cn1c(CN2CCOCC2)nc2cc(NC(=O)c3ccc(Cl)cc3)ccc21,-1.05%
8,CCCCCCCCN1C(=O)[C@@H](CC(=O)NCc2ccc(C)o2)C[C@@]2(C(=O)OC)C1=C[C@H](C(C)(C)C)O[C@@H]2C,17.8%
9,Cc1ccc(S(=O)(=O)NC2CCCCCC2)cc1C(N)=O,-2.9%
10,CC(C(=O)Nc1ccccc1-c1ccccc1)N1CCOCC1 (stereo unspecified),30% (active)
11,COc1ccc(/C=N/NC(=O)Cn2cc(C(F)(F)F)ccc2=O)cc1,4.22%
12,COCCn1c(=O)[nH]c(=O)c2cc(C(=O)c3cc(OC)ccc3O)cnc21,16.3%
13,Cc1ccc(C(=O)NC2CC(C)(C)NC(C)(C)C2)c(C)c1,-8.23%
14,Cc1noc(C)c1S(=O)(=O)N(C)C[C@H]1OCCCC[C@@H](C)Oc2ccc(NC(=O)CCCN(C)C)cc2C(=O)N([C@H](C)CO)C[C@@H]1C,-8.1%
15,Cc1ccc(S(=O)(=O)N2CCN(C(=O)c3cccs3)CC2)cc1,-14.5%
16,Oc1ccc(N=Cc2c(O)ccc3ccccc23)cc1,63.1% (active)
17,Cc1cc(=O)[nH]c(SCC(=O)Nc2ccc(Cl)cc2C)n1,-2.3%
18,O=C(O)c1cc(S(=O)(=O)Nc2ccc3cn[nH]c3c2)ccc1Br,36% (active)
